# Records with an inconclusive call do not appear. Calls of active or inactive are those of the source. Calls follow the shape of the dose curve; as a rule, active = well fitted inhibition curve with a large enough effect; inconclusive = small, poorly fitted or top-dose-only effect; inactive = no such curve, though single readings can be large or run the other way. Bridge positions count the residues as written; N and C are the ends. Square brackets hold non-standard residues; d marks the D form. Peptide text beside a SMILES is read from it. * marks the point of attachment. Octanoyl(6-Me) = CCC(C)CCCCC(=O)*; Dab = NCC[CH](N)C(=O)O
# Target: Cytochrome P450 3A4 (Homo sapiens) (UniProt P08684)
# Experiment: qHTS Assay for Inhibitors and Substrates of Cytochrome P450 3A4 (AID 884); also: nearly all actives have a fitted effect of over 50% in size
# Conditions: recombinant CYP3A4, Luciferin-PPXE luminescence; series mostly up to 57.1 µM; activity change, negative = inhibition: at the top concentration
# Experimental: NIH Molecular Libraries Screening Centers Network [MLSCN]
# NIH Chemical Genomics Center [NCGC]
# The P450 gene superfamily is involved in the metabolism and clearance of xenobiotics. This assay used human CYP3A4 to measure the dealkylation of luciferin-6' phenylpiperazinylyl (Luciferin-PPXE; […]) to luciferin. The luciferin is then measured by luminescence after the addition of a luciferase detection reagent. Luciferin-PPXE concentration in the assay was equal to its KM for CYP3A4. Inhibitors and some substrates limit the production of luciferin, and decrease measured luminescence.
# NCGC Assay Protocol Summary:
# Two uL of enzyme and substrate mix (final concentrations: 20nM CYP3A4, 25uM Luciferin-PPXE, 200mM KPO4) were dispensed into a white, solid bottom 1536-well microtiter plate. 23nL of compound was transferred by a pin tool. The plate was incubated at RT for 10 min. Two uL of an NADPH regeneration solution (Promega supplied reagent) was dispensed and the reaction was allowed to continue for 60 min at RT. Then the reaction was stopped by reconstituted luciferin detection buffer. After another 20 min of incubation the plate was read on the ViewLux (Perkin Elmer) at 60 sec exposure and 2x2 binning. This protocol was carried out with Promega-Glo reagents and further information can be found at http://www.promega.com/tbs/tb325/tb325.pdf. Data were normalized to the to AC100 inhibition (57 uM ketoconazole).
# Keywords: P450, CYP3A4, Luciferase, MLSMR, MLSCN, NIH Roadmap, qHTS, NCGC
# % is scaled to controls: 0 for no effect and ±100 for the full control effect; potency is read from the fitted curve at half-maximal effect.
# Cytochrome P450 3A4 (Homo sapiens), sequence (P08684 whole entry, looked up): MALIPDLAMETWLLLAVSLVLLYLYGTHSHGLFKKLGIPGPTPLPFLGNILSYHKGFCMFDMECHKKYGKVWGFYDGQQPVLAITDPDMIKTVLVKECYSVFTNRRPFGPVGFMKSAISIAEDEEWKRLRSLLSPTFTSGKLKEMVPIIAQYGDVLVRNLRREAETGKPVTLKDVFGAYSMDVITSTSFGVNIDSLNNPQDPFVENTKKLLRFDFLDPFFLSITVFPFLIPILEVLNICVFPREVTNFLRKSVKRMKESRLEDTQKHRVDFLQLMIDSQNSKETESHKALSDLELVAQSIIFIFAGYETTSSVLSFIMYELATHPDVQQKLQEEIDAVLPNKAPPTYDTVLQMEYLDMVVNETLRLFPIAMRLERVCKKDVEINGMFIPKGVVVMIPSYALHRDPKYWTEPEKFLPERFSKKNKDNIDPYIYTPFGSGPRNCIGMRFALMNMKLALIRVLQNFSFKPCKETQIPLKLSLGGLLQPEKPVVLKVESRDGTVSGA
SMILES,"activity change, negative = inhibition",Potency
NC1=NC(S)C2N=CN=C2N1 (stereo not given),-23.6% (inactive),–
c1ccc2c(c1)[nH]c1ccccc12,-27.2% (inactive),–
CCC(C)CCCCC(=O)NC(CCN)C(=O)NC(C(=O)NC(CCN)C(=O)NC1CCNC(=O)C(C(C)O)NC(=O)C(CCN)NC(=O)C(CCN)NC(=O)C(CC(C)C)NC(=O)C(Cc2ccccc2)NC(=O)C(CCN)NC1=O)C(C)O (stereo not given) ({Octanoyl(6-Me)}-[Dab]T[Dab][Dab][Dab]FL[Dab][Dab]T; lactam 4-C; configuration not given here),-4.54% (inactive),–
O=C1CC(c2ccccc2)Oc2ccccc21 (stereo not given),6.35% (inactive),–
CCC(C)c1ccccc1O (stereo not given),–,inactive
COc1ccc2c(c1)OCC(Cc1ccc(OC)c(OC)c1)C2=O (stereo not given),–,15800 nM (active)
Cc1ccccc1-c1ccc2ncnc(N3CCOCC3)c2c1,-51.1% (inactive),–
CS(=O)(=O)Nc1cccc(-c2nc(Nc3ccncc3)c3ccccc3n2)c1,–,3980 nM (active)
COc1ccc2[nH]cc(CCNc3ncncc3-c3ccccc3C)c2c1,–,316 nM (active)
COc1cccc(-c2cncnc2NCCc2c[nH]c3ccc(OC)cc23)c1,–,501 nM (active)
CC12CCC(CC1=O)C2(C)C (stereo not given),-15.4% (inactive),–
Cc1ccc([N+](=O)[O-])c(C)c1,-10.9% (inactive),–
COc1cccc(-c2nc(NCc3cccnc3)c3ccccc3n2)c1,–,2000 nM (active)
COc1ccc(-c2nc3cnc(N4CCN(C)CC4)nc3n(CCc3ccccc3)c2=O)cc1,46.3% (inactive),–
c1ccccc1,–,inactive
COc1ccccc1CNc1ncncc1-c1ccc2c(c1)OCO2,–,199 nM (active)
O=S(=O)(O)C1CCNCC1,9.72% (inactive),–
O=C1c2ccccc2C(=O)C1c1ccc2ccccc2n1,–,2510 nM (active)
Cc1cnc(CNc2ncnc3ccc(-c4ccccc4Cl)cc23)cn1,–,2510 nM (active)
COc1ccc(CNc2cc(-c3cccc(NS(C)(=O)=O)c3)ncn2)c(OC)c1,–,2510 nM (active)

SMILES,"activity change, negative = inhibition",Potency
C1OCOCO1,-15.1% (inactive),–
COc1ccc(/C=C/C(=O)c2cccs2)c(OC)c1,–,6310 nM (active)
O=c1ccc2cc3ccoc3cc2o1,–,31600 nM (active)
CN(Cc1ccco1)c1ncnc2ccc(-c3cccc(NS(C)(=O)=O)c3)cc12,–,5010 nM (active)
CC(C)=CCCC(C)CCO (stereo not given),-13.7% (inactive),–
c1cn(-c2ncnc3ccc(-c4ccoc4)cc23)cn1,–,631 nM (active)
c1ccc2scnc2c1,-10.7% (inactive),–
COc1ccc2[nH]cc(CCNc3ncncc3-c3ccccc3OC)c2c1,–,126 nM (active)
COCC(=O)O,-7.34% (inactive),–
CCCCCCCCCCCCC[N+](C)(C)Cc1ccccc1,-11.8% (inactive),–
COc1ccc(/C=C/c2cc(OC)cc(=O)o2)cc1,-17.4% (inactive),–
Clc1ccccc1-c1ccc2ncnc(NCCN3CCOCC3)c2c1,–,5010 nM (active)
CCCN(CCC)C(=O)SCC,6.75% (inactive),–
COc1cc(/C=C/c2ccccc2)oc(=O)c1,–,15800 nM (active)
CCCCOCCO,–,inactive
COc1cc(C)c2c(=O)cc(-c3ccccc3)oc2c1,–,12600 nM (active)
CCCCCCCCCCCCCCC1CO1 (stereo not given),-2.95% (inactive),–
COc1ccc(Oc2ncc3nc(C)c(=O)n(Cc4cccs4)c3n2)cc1,–,3160 nM (active)
COc1ccc2[nH]cc(CCNc3ncnc4ccc(-c5cccc(C#N)c5)cc34)c2c1,–,2510 nM (active)
O=C(O)CC(C(=O)O)C(CC(=O)O)C(=O)O (stereo not given),-0.366% (inactive),–

# Reference: PubChem BioAssay (NCATS)
